The source of these data is PubChem BioAssay (NCATS).

Assay [1] has as its target Lysosomal acid glucosylceramidase (Homo sapiens) (UniProt P04062). The experiment in a line: Glucocerebrosidase-p2 (AID 348; in the data active means potency below about 10 µM; further: potency means the concentration at half of the fitted maximal effect). Conditions: purified GBA, blue fluorogenic substrate, 40 min. The gist of the method:
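Normal human glucocerebrosidase (0.2 nM) with blue fluorogenic substrate (80 uM final) in citrate/phosphate pH 5.9 with 10mM sodium taurocholate, 0.01% tween-20; 40 min RT, NaOH/glycine stop; fluorescence Ex 365/Em 440; AC50 from a titration from 0.6 nM upwards.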

A short description of assay [2]: AP1 Signaling Pathway (AID 357; active means well fitted curve in either direction with a large enough effect, not every such curve was filed as active;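 further: ME-180 reporter cells stimulated with EGF at its EC50 level; on the % scale 0 is the no-effect control and ±100 the full control effect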). Conditions: ME-180 AP-1-bla reporter, EGF-induced, beta-lactamase ratio, 5 h; at 7.69 µM (top of the series) unless noted. In short, it runs like this: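 Beta-lactamase reporter under AP-1 response element, ME-180 background. Stimulus: EC50 EGF. Compound exposure 5 h, 37 °C. Detection: CCF4, 2.5 h RT, 460/530 nm. Values: AC50 from titration.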

In assay [3] the target is Cytochrome P450 1A2 (Homo sapiens) (UniProt P05177). The experiment in a line: p450-cyp1a2 (AID 410). Further: potency means the concentration at half of the fitted maximal effect.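 On activity change, negative = inhibition: -100% = full effect of reference inhibitor.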 To be noted: recombinant CYP1A2, luciferin-ME demethylation, luminescence; series mostly up to 57 µM. The gist of the method:
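O-Demethylation of luciferin 6' methyl ether by human CYP1A2 is monitored as luciferase luminescence. Substrate sits at Km (100uM); enzyme is 20nM. Values are scaled to 57 uM furafylline as maximal inhibition.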

Assay [4] is described as follows: Stat Signaling Pathway (AID 446; active means well fitted curve in either direction with a large enough effect, not every such curve was filed as active;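 further: ME-180 cervical cancer cells given 40 pM IL-6 alongside compound; SIE-controlled beta-lactamase reporter measured as 460/530 nm FRET emission ratio; on the % scale 0 is the no-effect control and ±100 the full control effect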). Conditions: ME-180 SIE beta-lactamase reporter, IL-6 stimulated, 5 h; at 7.69 µM (top of the series) unless noted. In short, it runs like this: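 Emission at 460 and 530 nm (excitation 405 nm) reports SIE-controlled beta-lactamase in ME-180 cells. Cells received compound with 40 pM IL-6 for 5 hrs at 37 C; data scaled between 300 pM IL-6 and 125 nM JAK-inhibitor controls.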

Assay [5] concerns the target Glucocorticoid receptor (Homo sapiens) (UniProt P04150). The experiment in a line: GR-EFC Redistribution (AID 451). Further: potency means the concentration at half of the fitted maximal effect. Conditions: CHO-K1 GR-EFC translocation, beta-gal luminescence, 2 h. The gist of the method:
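CHO-K1 cells stably expressing nuclear-localized β-gal enzyme acceptor and GR fused C-terminally to the enzyme donor fragment; ligand-driven nuclear translocation restores β-gal by complementation. Compounds titrated up to 46 uM final, 2 h at 37 °C; luminescence read.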

The target in assay [6] is Mitogen-activated protein kinase 10 (Mus musculus) (UniProt Q61831). In words: JNK3 AlphaScreen Assay (AID 530; active means well fitted curve in either direction with a large enough effect, not every such curve was filed as active;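 further: kinase came from lysate of stimulated human HepG2 cells; signal reports phosphorylation of biotinylated GST-cJun 1-79 at Ser73 with 10 µM ATP; on the % scale 0 is the no-effect control and ±100 the full control effect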). Conditions: JNK3 lysate, c-Jun phosphorylation; series mostly up to 57.1 µM. The gist of the method:
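Phosphorylation of biotinylated GST-cJun(1-79) at Ser73 is measured by AlphaScreen proximity luminescence. Enzyme is JNK3 in HepG2 lysates activated with interleukin-1beta and tumor necrosis factor alpha; ATP is 10 uM final.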

Assay [7] concerns the target 3',5'-cyclic-AMP phosphodiesterase 4B (Homo sapiens) (UniProt Q07343). In words: qHTS Assay for Inhibitors of PDE-IV (AID 607; active means well fitted activation curve with a large enough effect in the main read-out, with a control signal flat, not every such curve was filed as active; further: % of control where 0% means no effect). Conditions: HEK293 ACTOne CNG channel cells, membrane potential fluorescence; series mostly up to 22.9 µM. The gist of the method:
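The readout is membrane depolarisation from a cAMP-sensing CNG channel, detected with a potential dye at ex 535/em 590. Cells were HEK293-derived (endogenous PDE-IV) at 1000 cells/well, titrated up to 22.9 uM final.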

Assay [8] concerns the target Cytochrome P450 3A4 (Homo sapiens) (UniProt P08684). In words: qHTS Assay for Activators of Cytochrome P450 3A4 (AID 885; active means well fitted curve in the direction sought with a large enough effect; an effect the other way counts as inactive or inconclusive; further: nearly all actives have a fitted effect of over 65% in size). To be noted: recombinant CYP3A4, Luciferin-PPXE luminescence, 60 min; series mostly up to 57.1 µM. In short, it runs like this:
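Activators are scored by enhanced luminescence from CYP3A4 conversion of luciferin-PPXE (25uM, equal to KM) to luciferin, after 60 min at RT with an NADPH-regenerating system.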

Assay [9] deals with Cytochrome P450 2C19 (Homo sapiens) (UniProt P33261). The experiment in a line: qHTS Assay for Inhibitors and Substrates of Cytochrome P450 2C19 (AID 899; active means well fitted curve in the direction sought with a large enough effect; an effect the other way counts as inactive or inconclusive; further: potency means the concentration at half of the fitted maximal effect; nearly all actives have a fitted effect of over 60% in size). To be noted: recombinant CYP2C19, luciferin-H EGE luminescence; series mostly up to 57.1 µM. The gist of the method:
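NADPH-dependent conversion of Luciferin-H EGE (10uM, at KM) by 5nM enzyme in 50mM KPO4, 60 min at 37C following 10 min compound preincubation. Stopped with luciferin detection buffer; luminescence read after 20 min.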

Assay [10] in a line: qHTS Assay for Lipid Storage Modulators (AID 1519). Conditions: Drosophila S3 cells, BODIPY lipid droplet/cell ratio, laser cytometry, cells loaded with oleic acid; for activity change, negative = inhibition: at 57.5 µM (top of the series). The gist of the method: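 Cells seeded at 5,000 per well were treated with compounds over a concentration series and loaded with oleic acid (400 uM, as added). Lipid droplet fluorescence (488 nm excitation, 500-530 nm channel) was read by laser-scanning cytometry and normalized to 20 uM Triacsin C.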

Assay [11] in a line: Primary qHTS for small molecule stabilizers of the endoplasmic reticulum resident proteome: Secreted ER Calcium Modulated Protein (SERCaMP) assay (AID 1508630; active means well fitted curve in the direction sought with a large enough effect; an effect the other way counts as inactive or inconclusive; further: on the % scale 0 is the no-effect control and ±100 the full control effect). To be noted: SH-SY5Y GLuc-SERCaMP (Gaussia luciferase released on ER calcium loss) secretion, thapsigargin, luminescence; series mostly up to 38.4 µM. In short, it runs like this:
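The SH-SY5Y reporter protocol was run at 3 concentrations up to 38.3 uM (primary) or 11 concentrations (follow-up): 16 h compound, 100 nM thapsigargin for 4 h, then extracellular luciferase luminescence.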

For assay [12], the target named is Cytochrome P450 2D6 (Homo sapiens) (UniProt P10635). The experiment in a line: qHTS Assay for Inhibitors and Substrates of Cytochrome P450 2D6 (AID 891; active means well fitted curve in the direction sought with a large enough effect; an effect the other way counts as inactive or inconclusive; further: potency means the concentration at half of the fitted maximal effect; nearly all actives have a fitted effect of over 60% in size). To be noted: recombinant CYP2D6, luciferin-ME EGE luminescence; series mostly up to 57.1 µM. In short, it runs like this: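 Luminescent read-out of luciferin formed by 5 nM human CYP2D6 demethylating 30 uM Luciferin-ME EGE (Km level) over 60 min at room temperature after NADPH regeneration addition. Data normalized to full inhibition by 1.43 uM quinidine.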

Assay [13] can be described thus: qHTS Assay for Identification of Small Molecule Agonists for Hypoxia Response Element Signaling Pathway (AID 914; active means well fitted activation curve with a large enough effect in the signal ratio, with a control signal flat, not every such curve was filed as active; the % refers to the signal ratio; further: % of control where 0% means no effect). Conditions: ME-180 (cervical carcinoma) HRE-bla reporter, beta-lactamase ratio, CoCl2, 17 h; activation: stronger effect = higher value. The gist of the method: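 Read-out: CCF4 FRET ratio of 460nm to 530nm emission (excitation 405nm) after 2.5 hours at room temperature, taken from HRE-bla ME-180 cells that had been exposed to compound and EC50 CoCl2 for 17 hours.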

The mark [14] stands for this setting: measured here: cell count channel max response.
The mark [15] stands for this setting: measured here: lipid channel max response.

Results filed as inconclusive are left out. Activity calls are given as the source filed them. Unless noted, the call rests on the fitted dose curve.

Sequence of Cytochrome P450 1A2 (Homo sapiens) (P05177 whole entry, looked up): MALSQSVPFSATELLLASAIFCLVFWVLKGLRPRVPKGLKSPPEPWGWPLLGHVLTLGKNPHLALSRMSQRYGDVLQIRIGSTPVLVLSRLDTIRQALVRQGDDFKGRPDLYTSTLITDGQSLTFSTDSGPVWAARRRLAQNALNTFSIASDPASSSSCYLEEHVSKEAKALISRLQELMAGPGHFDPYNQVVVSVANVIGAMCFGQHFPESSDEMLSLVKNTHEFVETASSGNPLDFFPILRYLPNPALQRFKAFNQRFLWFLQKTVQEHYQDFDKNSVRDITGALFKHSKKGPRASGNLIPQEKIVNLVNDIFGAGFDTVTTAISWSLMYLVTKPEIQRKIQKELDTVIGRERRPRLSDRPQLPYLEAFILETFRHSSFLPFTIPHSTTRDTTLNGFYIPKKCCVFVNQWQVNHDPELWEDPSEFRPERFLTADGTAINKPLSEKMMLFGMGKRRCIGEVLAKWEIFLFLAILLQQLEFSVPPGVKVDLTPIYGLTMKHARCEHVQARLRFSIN
Sequence of Glucocorticoid receptor (Homo sapiens) (P04150 whole entry, looked up, the tested form may be a part): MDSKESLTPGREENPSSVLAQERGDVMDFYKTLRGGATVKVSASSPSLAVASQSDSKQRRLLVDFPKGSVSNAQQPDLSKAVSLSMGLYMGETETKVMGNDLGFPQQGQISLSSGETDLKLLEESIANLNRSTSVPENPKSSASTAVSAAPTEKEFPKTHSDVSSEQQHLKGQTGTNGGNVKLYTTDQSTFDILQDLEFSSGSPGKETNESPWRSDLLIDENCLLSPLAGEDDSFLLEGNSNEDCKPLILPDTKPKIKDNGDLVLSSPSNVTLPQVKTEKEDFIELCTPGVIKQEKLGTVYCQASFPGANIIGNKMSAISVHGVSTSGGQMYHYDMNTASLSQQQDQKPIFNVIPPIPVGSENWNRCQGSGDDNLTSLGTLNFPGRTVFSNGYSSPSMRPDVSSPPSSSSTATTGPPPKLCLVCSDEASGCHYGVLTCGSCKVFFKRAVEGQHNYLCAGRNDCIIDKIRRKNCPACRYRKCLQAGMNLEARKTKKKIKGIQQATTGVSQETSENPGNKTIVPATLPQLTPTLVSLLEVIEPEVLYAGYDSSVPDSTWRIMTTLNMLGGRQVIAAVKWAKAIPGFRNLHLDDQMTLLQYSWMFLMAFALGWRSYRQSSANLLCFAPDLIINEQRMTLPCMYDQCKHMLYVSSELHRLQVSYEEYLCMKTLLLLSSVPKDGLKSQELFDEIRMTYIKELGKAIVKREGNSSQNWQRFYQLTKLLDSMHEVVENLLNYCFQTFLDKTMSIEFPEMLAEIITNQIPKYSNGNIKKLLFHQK
Sequence of Cytochrome P450 2D6 (Homo sapiens) (P10635 whole entry, looked up): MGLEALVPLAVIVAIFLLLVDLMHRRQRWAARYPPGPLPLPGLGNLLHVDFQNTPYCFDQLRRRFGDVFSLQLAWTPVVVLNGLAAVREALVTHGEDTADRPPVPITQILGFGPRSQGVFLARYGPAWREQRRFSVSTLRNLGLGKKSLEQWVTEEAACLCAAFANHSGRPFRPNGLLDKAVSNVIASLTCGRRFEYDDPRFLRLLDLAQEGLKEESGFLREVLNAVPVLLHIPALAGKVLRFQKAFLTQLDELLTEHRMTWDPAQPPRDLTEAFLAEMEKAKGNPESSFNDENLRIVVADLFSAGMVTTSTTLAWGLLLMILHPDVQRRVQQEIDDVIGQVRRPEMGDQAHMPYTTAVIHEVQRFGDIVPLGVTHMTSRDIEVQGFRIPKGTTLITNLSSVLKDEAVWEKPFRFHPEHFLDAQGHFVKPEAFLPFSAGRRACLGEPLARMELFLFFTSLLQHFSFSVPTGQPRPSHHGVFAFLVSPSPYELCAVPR
Sequence of Lysosomal acid glucosylceramidase (Homo sapiens) (P04062 whole entry, looked up): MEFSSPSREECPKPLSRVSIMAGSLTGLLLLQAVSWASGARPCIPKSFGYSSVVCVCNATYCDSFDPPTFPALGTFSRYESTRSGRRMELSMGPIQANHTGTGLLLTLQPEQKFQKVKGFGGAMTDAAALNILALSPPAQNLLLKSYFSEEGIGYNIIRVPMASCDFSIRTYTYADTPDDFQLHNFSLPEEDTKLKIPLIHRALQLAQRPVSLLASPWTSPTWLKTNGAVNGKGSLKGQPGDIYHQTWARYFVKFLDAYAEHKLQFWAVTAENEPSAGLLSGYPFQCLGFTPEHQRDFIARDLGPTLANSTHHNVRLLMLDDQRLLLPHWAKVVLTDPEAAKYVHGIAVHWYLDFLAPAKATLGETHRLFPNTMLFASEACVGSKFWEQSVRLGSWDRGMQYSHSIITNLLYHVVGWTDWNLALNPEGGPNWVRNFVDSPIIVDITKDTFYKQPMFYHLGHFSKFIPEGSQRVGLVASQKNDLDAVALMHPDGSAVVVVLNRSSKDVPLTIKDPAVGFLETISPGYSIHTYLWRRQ
Sequence of Cytochrome P450 3A4 (Homo sapiens) (P08684 whole entry, looked up): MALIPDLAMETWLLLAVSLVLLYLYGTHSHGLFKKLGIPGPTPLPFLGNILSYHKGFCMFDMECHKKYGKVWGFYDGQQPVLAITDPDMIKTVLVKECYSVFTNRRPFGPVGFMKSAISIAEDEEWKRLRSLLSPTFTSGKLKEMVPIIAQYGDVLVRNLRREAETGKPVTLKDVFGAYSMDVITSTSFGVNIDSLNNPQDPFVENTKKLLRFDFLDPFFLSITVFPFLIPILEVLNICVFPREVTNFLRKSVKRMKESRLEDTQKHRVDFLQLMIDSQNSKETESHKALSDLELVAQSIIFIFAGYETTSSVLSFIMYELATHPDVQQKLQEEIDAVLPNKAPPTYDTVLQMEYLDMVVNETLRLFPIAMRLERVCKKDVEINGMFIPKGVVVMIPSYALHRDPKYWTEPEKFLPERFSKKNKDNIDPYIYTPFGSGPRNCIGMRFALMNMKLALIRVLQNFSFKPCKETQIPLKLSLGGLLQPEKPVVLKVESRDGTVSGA
Sequence of 3',5'-cyclic-AMP phosphodiesterase 4B (Homo sapiens) (Q07343 whole entry, looked up): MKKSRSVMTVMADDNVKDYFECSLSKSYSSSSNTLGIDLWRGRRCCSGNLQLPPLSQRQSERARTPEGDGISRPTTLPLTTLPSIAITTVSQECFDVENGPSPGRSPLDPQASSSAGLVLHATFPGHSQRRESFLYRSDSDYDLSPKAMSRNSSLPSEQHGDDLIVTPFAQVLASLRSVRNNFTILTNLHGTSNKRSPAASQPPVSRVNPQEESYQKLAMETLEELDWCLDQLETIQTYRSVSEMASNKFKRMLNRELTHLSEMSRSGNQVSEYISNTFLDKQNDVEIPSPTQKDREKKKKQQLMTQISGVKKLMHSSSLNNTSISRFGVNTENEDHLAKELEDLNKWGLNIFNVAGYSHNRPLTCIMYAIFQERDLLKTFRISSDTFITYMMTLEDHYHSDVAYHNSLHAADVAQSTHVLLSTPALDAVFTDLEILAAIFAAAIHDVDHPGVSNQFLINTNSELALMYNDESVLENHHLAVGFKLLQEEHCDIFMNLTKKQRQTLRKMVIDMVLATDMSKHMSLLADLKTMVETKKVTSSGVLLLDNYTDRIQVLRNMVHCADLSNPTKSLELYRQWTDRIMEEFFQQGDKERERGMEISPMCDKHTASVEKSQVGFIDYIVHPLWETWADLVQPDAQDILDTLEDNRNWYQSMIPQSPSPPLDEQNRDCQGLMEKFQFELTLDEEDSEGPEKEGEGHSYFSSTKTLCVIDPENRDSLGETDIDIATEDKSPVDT
Sequence of Cytochrome P450 2C19 (Homo sapiens) (P33261 whole entry, looked up): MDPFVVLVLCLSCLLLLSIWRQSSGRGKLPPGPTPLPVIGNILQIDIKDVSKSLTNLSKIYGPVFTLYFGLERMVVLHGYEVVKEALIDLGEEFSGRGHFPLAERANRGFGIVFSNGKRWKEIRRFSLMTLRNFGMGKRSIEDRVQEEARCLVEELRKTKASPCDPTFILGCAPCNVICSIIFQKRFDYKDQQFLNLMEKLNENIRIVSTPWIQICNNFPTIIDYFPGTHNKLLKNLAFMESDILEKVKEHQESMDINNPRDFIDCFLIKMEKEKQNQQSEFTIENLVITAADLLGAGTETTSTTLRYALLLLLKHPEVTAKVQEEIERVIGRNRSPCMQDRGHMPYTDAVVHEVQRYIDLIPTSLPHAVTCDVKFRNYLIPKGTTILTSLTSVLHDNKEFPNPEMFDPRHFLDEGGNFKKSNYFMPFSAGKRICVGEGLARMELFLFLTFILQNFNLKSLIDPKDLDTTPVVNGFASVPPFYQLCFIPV

For `O=C(Oc1ccccc1)N1CCC2(CCCN(c3ccccn3)C2)CC1`, the Potency in assay [1] is > 11.4 µM (inactive); in assay [3], 20 µM (active); in [5], > 46 µM (inactive); in assay [9], 7.94 µM (active). Moreover, the activity change, negative = inhibition in assay [2] is -14.7% (inactive); in assay [10], 1.87% (inactive). Further, the activity, negative = inhibition in assay [4] was 2.71% (inactive). Further, the Potency result in assay [6], in [7] and in assay [8] was “inactive” each time. For the same compound, the max response in assay [10] (setting [14]) is -15.5%; in assay [10] (setting [15]) it was -9.96%. For the same compound, the outcome in assay [11] was inactive.

Regarding `COc1ccccc1CN1CCCC2(CCN(C(C)=O)CC2)C1`, the Potency in [1] was > 11.4 µM (inactive); in assay [3], 25.1 µM (active); in [5] it was > 46 µM (inactive); in assay [12], 3.16 µM (active). The activity change, negative = inhibition in [2] is 0.608% (inactive); in [10] it was 0.567% (inactive). In [4], the activity, negative = inhibition was 9.98% (inactive). Besides, the Potency result in [6] and in assay [7] was “inactive” each time. The results for the max response in [10] (setting [14]) and in assay [10] (setting [15]) were 7.93% and 13%, respectively. Moreover, the outcome in assay [11] was inactive.

On to `COc1ccccc1CN1CCCC2(CCN(C(=O)c3cnccn3)CC2)C1`, for which the Potency in [1] is > 11.4 µM (inactive); in assay [5] it was > 46 µM (inactive); in [12], 3.98 µM (active). Besides, the activity change, negative = inhibition in [2] was 4.14% (inactive); in assay [10] it was 3.91% (inactive). Further, the Potency result in [3], in assay [6], in assay [7] and in assay [8] was “inactive” in each case. In addition, the max response is -6.38% in [10] (setting [14]) and 0.432% in assay [10] (setting [15]). Further, the outcome in assay [11] was inactive.

With `CC(C)CN1CCCC2(CCN(C(=O)c3csnn3)CC2)C1`, the Potency was > 11.4 µM (inactive) in [1], > 46 µM (inactive) in assay [5] and 5.01 µM (active) in assay [12]. Besides, the activity change, negative = inhibition in assay [2] is 1.87% (inactive); in assay [10], 2.3% (inactive). For the same compound, the Potency entry in assay [3], in assay [6], in assay [7] and in assay [8] was “inactive” throughout. Also, in assay [4], the activity, negative = inhibition is -5.65% (inactive). In addition, the max response worked out at 15.1% in assay [10] (setting [14]) and 21% in assay [10] (setting [15]). Moreover, in [11], the result was inactive.

Turning to `COc1ccccc1CN1CCCC2(CCN(C(=O)c3csnn3)CC2)C1`, the figures for the Potency in [1] and in assay [5] were > 11.4 µM (inactive) and > 46 µM (inactive), respectively. Besides, the activity change, negative = inhibition in assay [2] is 3.73% (inactive); in assay [10], 6.98% (inactive). Moreover, the Potency entry in assay [3], in assay [6], in assay [7] and in assay [8] was “inactive” each time. The activity, negative = inhibition in assay [4] is 0.773% (inactive). In addition, in assay [13], the activation was 12.1% (inactive). Besides, the max response in assay [10] (setting [14]) was 9.62%; in [10] (setting [15]), 21.2%. In [11], the result was inactive.

For `O=S(=O)(c1ccccc1)N1CCC2(CCCN(c3ccccn3)C2)CC1`, the Potency in assay [1] was > 11.4 µM (inactive); in assay [3] it was 7.94 µM (active); in assay [5], > 46 µM (inactive); in assay [9], 0.158 µM (active). Further, the activity change, negative = inhibition in assay [2] is -6.83% (inactive); in assay [10], 5.71% (inactive). In addition, in [4], the activity, negative = inhibition is -6.34% (inactive). Further, the Potency entry in assay [6] and in assay [7] was “inactive” in each case. The activation in assay [13] is -11.6% (inactive). Moreover, the max response in [10] (setting [14]) worked out at 17.9%; in assay [10] (setting [15]), 25.4%. Further, the result in assay [11] was inactive.
